“And” between values parts separate entries of the source, which are not always exact repeats. Equal entries are not always repeated. Out of some 340,000 compounds screened, about 12,000 (3.5%) were called active. Not shown: some 18% with an inconclusive outcome. Calls follow the shape of the dose curve; as a rule, active = well fitted inhibition curve with a large enough effect; inconclusive = small, poorly fitted or top-dose-only effect, or another doubt; inactive = no such curve, though single readings can be large or run the other way. This excerpt belongs to a sample that is enriched for actives. Some compounds were tested as several samples or in several runs, with calls that do not always agree.
% is scaled to controls: 0 for no effect and ±100 for the full control effect.

A short description of the test: qHTS Assay for Inhibitors of Hepatitis C Virus (HCV). The settings on record: Huh7.5.1 HCVcc-Cre infection, luciferase reporter, 44 h; series mostly up to 41.8 µM; activity change, negative = inhibition: at the top concentration. The source says: Hepatitis C virus (HCV) infects about 200 million people in the world. Many infected people progress to chronic liver disease including cirrhosis with a risk of developing liver cancer. To date, there is no effective vaccine for hepatitis C. Current therapy based on interferon is only effective in about half of the patients and is associated with significant adverse effects. The fraction of people with HCV who can complete a successful treatment is estimated to be no more than 10 percent. Recent development of direct-acting antivirals against HCV, such as protease and polymerase inhibitors, is promising but still requires combination with peginterferon and ribavirin for maximal efficacy. In addition, these agents are associated with high rate of resistance and many have significant side effects. Due to the lack of a culture system for infectious HCV, the search for new HCV drugs has been greatly hampered. […] High-throughput screening (HTS) with an infectious HCV system would cover the complete spectrum of potentially druggable targets in all stages of HCV lifecycle, and would have more biological relevance than other cell-based assays. Moreover, targeting several key processes in the viral life cycle may not only increase antiviral efficacy; more importantly, it may also reduce the capacity of the virus to develop resistance to the compound. The goal of this project is to identify novel HCV inhibitors as new therapies for hepatitis C, using a highly sensitive and specific assay platform which is based on a HCV infectious cell culture system established in the laboratory and adapted for high-throughput HCV drug screen. NIH Chemical Genomics Center [NCGC] NIH Molecular Libraries Probe Centers Network [MLPCN] MLPCN Grant: MH095511 Assay Submitter (PI): Jake Liang, NIDDK
The assay will start with plating 1,000 cells/well in 3 µL volume and culture for 4 h. Then 23 nL of compounds from the library collection will be added to each well, followed by adding 2.5 µL of HCVcc-Cre virus (~ 0.5 moi) and further cultured for 44 h before the luciferase assay. A volume of 4.5 µL luciferase substrates will be added to each well and the plates will be incubated at room temperature for 15 min. and then read for 15 sec. for the luciferase activity
(In general: In qHTS, concentration-response curves come from the screen itself.)
Turning to `Cc1ccsc1C(=O)NNC(=O)COc1ccc(Br)cc1`, the “activity change, negative = inhibition” value was 19.3% (inactive).
Regarding `CCOC(=O)C1CCN(C(=O)c2cccc(S(=O)(=O)N(CC)c3ccccc3)c2)CC1`, the “activity change, negative = inhibition” value was -1.31% (inactive).
Regarding `Cc1cccc(C)c1OC(=O)CSc1nnc(-c2ccccc2)o1`, the “activity change, negative = inhibition” value was -4.66% (inactive).
With `O=C1OC(/C=C/c2ccccc2)=NC/1=C/c1ccco1`, the “activity change, negative = inhibition” value is 2.84% (inactive).
For `COc1ccc(-c2oc3ncnc(NCCCO)c3c2-c2ccc(OC)cc2)cc1`, the Potency is 12.6 µM (active).
For `O=C(Nc1ccccc1)Nc1ccc(C(F)(F)F)cn1`, the “activity change, negative = inhibition” value is -9.65% (inactive).
Turning to `O=C(N/N=C/c1ccc(O)c2ccccc12)c1cccnc1`, the “activity change, negative = inhibition” value is 0.147% (inactive).
Consider `COC(=O)[C@@]1(C)[C@H]2C(=O)N(Cc3ccccc3)C(=O)[C@H]2[C@H]2CN=C(SCC3CC3)N21`, for which the activity change, negative = inhibition is -7.38% [at 8.37 µM] (inactive).
Regarding `Cc1ccc(-n2ncc3c2ncn2nc(-c4ccco4)nc32)c(C)c1`, the “activity change, negative = inhibition” value is -1.19% (inactive).
Regarding `COC(=O)c1ccc(NCC(=O)c2ccccc2)cc1`, the “activity change, negative = inhibition” value was -4.54% (inactive).
Regarding `CN(CC(=O)O)C(=O)c1ccccc1`, the “activity change, negative = inhibition” value is -4.81% (inactive).
On the same count and under the same terms, under `CC(Sc1ccccc1F)C(=O)Nc1cccc(S(=O)(=O)N2CCOCC2)c1` (stereo not drawn) stands -2.13% (inactive).
As to `COc1cc(C)ccc1OCC(=O)OCC(=O)c1ccc[nH]1`, the “activity change, negative = inhibition” value was 5.28% (inactive).
Consider `CCOc1cc(/C=N/NC(=O)c2cc(-c3ccccc3)nc3ccccc23)ccc1O`, for which the “activity change, negative = inhibition” value was -10.3% (inactive).
Turning to `COc1ccc(-c2ccc3nnc(SCC(=O)Nc4ccc(NC(C)=O)cc4)n3n2)cc1`, the “activity change, negative = inhibition” value is -24.5% (inactive).
With `COc1cc(C(=O)NCc2ccncc2)cc(Br)c1OCc1ccccc1`, the Potency is 10 µM (active).
Regarding `Cn1c(=O)cc(SCC(=O)N2CCCC2)c2cc(Cl)ccc21`, the Potency is 10 µM (active).
As to `CC1CCN(Cc2nc(-c3ccc(Cl)cc3)no2)CC1`, the “activity change, negative = inhibition” value is 5.28% (inactive).
Consider `CCC(C)(C)n1nnnc1C(c1ccccc1OC)N1CCSCC1` (stereo not drawn), for which the “activity change, negative = inhibition” value is 2.53% (inactive).
Take `CCN(CC)P(=O)(Nc1ccc(SC(F)F)cc1)c1ccc(N(C)C)cc1NC(=O)c1ccco1` (stereo not drawn): the Potency is 22.4 µM (active).
As for `Cc1ccc2nc(C)cc(N/N=C/c3ccc(F)cc3)c2c1`, the “activity change, negative = inhibition” value was -29.3% (inactive).
Take `Cc1nc2ccc(N)nc2nc1C`: the “activity change, negative = inhibition” value was 25.2% (inactive).
The same measure, in the same setting: under `COc1ccccc1OCCCCCCN1CCN(C)CC1` stands -18.9% (inactive); under `Cc1cc(C)c(S(=O)(=O)NCC(c2ccc3c(c2)OCO3)N2CCOCC2)c(C)c1` (stereo not drawn), 13.2% (inactive).
In the case of `CCOC(=O)[C@@H]1[C@H]2COc3ccc(Br)cc3[C@H]2N2C(=O)N(c3ccc(C)cc3)C(=O)[C@@]12C`, the “activity change, negative = inhibition” value was 4.27% (inactive).
As to `CC/C(=C(/c1ccccc1)c1ccc(OCC[N+](C)(C)C)cc1)c1ccccc1`, the “activity change, negative = inhibition” value was 3.46% (inactive).
Take `CCC1CCCCN1CCCNC(=O)Cn1nc(-c2ccccc2)ccc1=O` (stereo not drawn): the “activity change, negative = inhibition” value was 5.92% (inactive).
Still for that read-out and setting: the value for `COc1cc(OC)c(C(=O)NCc2ccc3c(c2)OCO3)cc1OC` was -27.1% (inactive).
With `COc1ccc(S(=O)(=O)N2CCN(CC(=O)N3c4ccccc4CC3C)CC2)cc1OC` (stereo not drawn), the “activity change, negative = inhibition” value is 1.67% (inactive).
On the same count and under the same terms, the value for `COc1ccccc1N(CC(=O)Nc1c(C)n(C)n(-c2ccccc2)c1=O)S(=O)(=O)c1ccccc1` was -1.73% (inactive); that for `CCn1nc(C(=O)NNS(=O)(=O)c2cc(/C=C/C(=O)O)cc(OC)c2OC)c2ccccc2c1=O` was -16.4% (inactive).
With `CN(Cc1cccnc1)C(=O)c1cc(COc2ccc3ncccc3c2)on1`, the Potency is 3.98 µM (active).
Consider `O=C1NCCn2nc3ccccc3c21`, for which the “activity change, negative = inhibition” value is -0.139% (inactive).
For `COc1ccc(NC(=O)CCNC(=O)Cn2cnc3sc4c(c3c2=O)CCCC4)cc1OC`, the “activity change, negative = inhibition” value was 13.8% (inactive).
The same measure, in the same setting: the value for `O=C1C2C3C=CC(C3)C2C(=O)N1c1ncc([N+](=O)[O-])s1` (stereo not drawn) was 0.319% (inactive); that for `Cc1ccccc1Nc1nc(N)nc(COC(=O)CCC(=O)c2ccc(F)cc2)n1` was 9.47% (inactive); that for `CCCCOC(=O)Cn1c(=O)n(CC(=O)OCCCC)c2cc(C)ccc21` was 12.5% (inactive).
With `CCOc1ccc(CCNC(=O)COC(=O)C2CCN(S(=O)(=O)c3ccccc3)CC2)cc1OCC`, the “activity change, negative = inhibition” value was -13.1% (inactive).
Consider `COC(=O)c1sc(NC(=O)c2csc3c2CCCC3)nc1C`, for which the Potency is 11.2 µM (active).
`CSc1nc(-c2ccccc2)nc(C(Cl)Cl)n1`: the Potency was 3.98 µM (active).
In the case of `Oc1ccc(/C=N/Nc2ccc(C(F)(F)F)cn2)cc1O`, the Potency was 3.55 µM (active).
Turning to `COc1ccc(/C=N/NC(=O)c2cccc(C(F)(F)F)c2)cc1`, the “activity change, negative = inhibition” value is 17.5% (inactive).
On to `Cc1ccc(Nc2nc(-c3sc(NC(=O)c4ccccc4)nc3C)cs2)cc1`, for which the “activity change, negative = inhibition” value was -15.4% (inactive).
For the compound `CCCCN(CC)CCCNC(=O)CS(=O)(=O)Cc1nc(-c2cccc(OC)c2)oc1C`, the Potency result was “inactive and 20 µM (active)”.
Regarding `COCCCn1c(SCc2cccc(OC)c2)nc2cc(OC)c(OC)cc2c1=N`, the Potency is 7.08 µM (active).
With `Cc1ccccc1-c1cc(C(=O)NCc2cccs2)n(CC2CC(c3cccnc3)=NO2)n1` (stereo not drawn), the “activity change, negative = inhibition” value was -8.14% (inactive).
For `CCn1c(SCC(=O)NCC2CCCO2)nc2ccccc21` (stereo not drawn), the “activity change, negative = inhibition” value was 5.12% (inactive).
For `COc1cccc(NC(=O)CN(C)C(=O)CSC(=S)N2CCCC2)c1`, the activity change, negative = inhibition is 7.26% [at 8.37 µM] (inactive).

The values are drawn from PubChem BioAssay AID651820 (National Center for Advancing Translational Sciences (NCATS), 2012).
